Experimental findings from publication PMC5540273 (PLoS ONE, 2017) are described below.

Where “and” joins values, the source holds several entries; their conditions need not be identical. Identical values can stand only once. Like-named read-outs stand apart in the source and are kept apart here.

One test concerns TIE1. The following applies: concentration: 1 μM, replicates: in singlicate; n = 1.
A further test relates to T1, TIE2.
T1 construct: gene TEK
The following applies: concentration: 1 μM, replicates: in singlicate, n = 1.

The test system of a further test is TLK1. The settings on record: concentration: 1 μM, replicates: in singlicate, n = 1.
A further test deals with TLK2. The following applies: concentration: 1 μM, replicates: in singlicate, n = 1.
In another test the test system is TNIK. The settings on record: concentration: 1 μM, replicates: in singlicate, n = 1.
Another test deals with TNK1. The following applies: concentration: 1 μM, replicates: in singlicate, n = 1.
For the next test, the system named is TNK2. The following applies: concentration: 1 μM, replicates: in singlicate; n = 1.
In another test the test system is TNNI3K. The settings on record: concentration: 1 μM, replicates: in singlicate, n = 1.
Another test concerns T2, TRKA.
T2 construct: gene NTRK1
The settings on record: concentration: 1 μM, replicates: in singlicate, n = 1.

For the next test, the system named is TRKB. The following applies: concentration: 1 μM, replicates: in singlicate, n = 1.
The subject of the next test is T3, TRKC.
T3 construct: gene NTRK3
The following applies: concentration: 1 μM, replicates: in singlicate, n = 1.

The test system of the next test is TRPM6. The following applies: concentration: 1 μM, replicates: in singlicate, n = 1.
The subject of the next test is TSSK1B. The settings on record: concentration: 1 μM, replicates: in singlicate; n = 1.
The subject of another test is TSSK3. The settings on record: concentration: 1 μM, replicates: in singlicate, n = 1.
The subject of another test is TTK. The settings on record: concentration: 1 μM, replicates: in singlicate, n = 1.
In another test the test system is TXK. The following applies: concentration: 1 μM, replicates: in singlicate; n = 1.
Test [1] relates to TYK2(JH1domain-catalytic). The following applies: concentration: 1 μM, replicates: in singlicate, n = 1.
For test [2], the system named is TYK2(JH2domain-pseudokinase). The following applies: concentration: 1 μM, replicates: in singlicate, n = 1.
A further test has as its system TYRO3. The following applies: concentration: 1 μM, replicates: in singlicate; n = 1.
The test system of the next test is ULK1. The following applies: concentration: 1 μM, replicates: in singlicate, n = 1.
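Note: KINOMEscan kinase panel screen.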

`COc1ccc(-c2oc3ncnc(N)c3c2-c2ccc(OC)cc2)cc1` [SB-589132]: the “%Inh” value in the test on TIE1 was found to be 1%; in the test with TIE2, 9%; with TLK1, 0%; in the test with TLK2, 0%; with TNIK, 0%; in the test with TNK1, 45%. The “%Inh” value was 44% in the test with TNK2; 50% in the test on TNNI3K; 52% with TRKA; 74% in the test with TRKB; 71% in the test on TRKC; 0% in the test with TRPM6. Besides, the “%Inh” value with TSSK1B was found to be 19%; in the test on TSSK3 it was 22%; with TTK, 31%; in the test on TXK it was 11%; in test [1], 53%; in [2], 98.9%. Also, the “%Inh” value in the test on TYRO3 is given as 0%; in the test on ULK1 it was 9%.

For the compound `CC(=O)Nc1n[nH]c2ncc(-c3ccccc3)cc12` [SB-548492], the “%Inh” value is 0% with TIE1; 21% in the test with TIE2; 6% in the test with TLK1; 0% with TLK2; 12% in the test with TNIK; 0% in the test with TNK1. Further, the “%Inh” value worked out at 0% in the test on TNK2; 0% in the test with TNNI3K; 90.1% in the test on TRKA; 25% with TRKB; 51% with TRKC; 0% with TRPM6. Further, the “%Inh” value was 0% with TSSK1B; 0% in the test with TSSK3; 43% with TTK; 9% with TXK; 12% in test [1]; 81% in test [2]. Moreover, the results for the “%Inh” value with TYRO3 and with ULK1 were 0% and 3%, respectively.

As to `Nc1nc(-c2ccccn2)c(-c2ccnc3ccccc23)s1` [GW548057], the “%Inh” value in the test with TIE1 was determined as 0%; in the test on TIE2, 0%; with TLK1, 12%; in the test with TLK2 it was 4%; in the test with TNIK, 33%; in the test on TNK1 it was 0%. Also, the “%Inh” value worked out at 5% in the test on TNK2; 0% with TNNI3K; 49% in the test with TRKA; 0% in the test with TRKB; 45% with TRKC; 0% with TRPM6. Moreover, the “%Inh” value in the test on TSSK1B is given as 0%; with TSSK3 it was 9%; in the test on TTK, 2%; in the test on TXK, 0%; in test [1], 24%; in [2] it was 29%. The “%Inh” value in the test on TYRO3 and with ULK1 was 0% in each case.

Turning to `O=C(NCCCN1CCCC1=O)c1cnc(NCc2cc(Cl)ccc2Cl)nc1NC1CCNCC1`, the “%Inh” value with TIE1 amounted to 1%; in the test on TIE2, 2%; in the test on TLK1, 12%; in the test with TLK2, 0%; in the test with TNIK it was 0%; with TNK1, 34%. The “%Inh” value is 0% in the test with TNK2; 0% in the test on TNNI3K; 69% in the test on TRKA; 32% in the test on TRKB; 15% with TRKC; 0% in the test on TRPM6. Further, the “%Inh” value (in the test with TSSK1B; in the test with TSSK3; in the test on TTK; with TXK; in test [1]; in test [2]) was 0% each time. Also, the “%Inh” value in the test with TYRO3 worked out at 14%; in the test with ULK1 it was 0%.

For `Fc1cccc(COc2ccc(Nc3ncnc4cc[nH]c34)cc2Cl)c1`, the “%Inh” value came to 0% in the test on TIE1; 5% in the test on TIE2; 25% in the test with TLK1; 12% in the test with TLK2; 11% with TNIK; 0% in the test on TNK1. For the same compound, the “%Inh” value with TNK2 turned out to be 27%; in the test with TNNI3K, 5%; in the test on TRKA it was 2%; with TRKB, 17%; in the test on TRKC, 0%; in the test with TRPM6, 0%. In addition, the “%Inh” value is given as 0% with TSSK1B; 0% in the test on TSSK3; 4% with TTK; 0% with TXK; 19% in test [1]; 28% in test [2]. Moreover, the “%Inh” value in the test on TYRO3 came to 19%; in the test on ULK1, 24%.

For `Cl.c1ccc(Cn2ncc3cc(Nc4ncnc5ccccc45)ccc32)cc1` [GW273749], the “%Inh” value with TIE1 was 0%; in the test on TIE2 it was 0%; in the test with TLK1, 15%; in the test on TLK2, 0%; in the test on TNIK, 0%; in the test with TNK1, 0%. Moreover, the “%Inh” value in the test on TNK2 is recorded as 12%; with TNNI3K it was 0%; in the test with TRKA it was 0%; in the test with TRKB, 0%; in the test on TRKC, 0%; in the test on TRPM6 it was 37%. Moreover, the “%Inh” value in the test on TSSK1B is on record as 0%; with TSSK3, 11%; in the test on TTK, 18%; in the test on TXK, 11%; in test [1], 0%; in test [2] it was 12%. For the same compound, the “%Inh” value is listed as 0% in the test with TYRO3 and 19% with ULK1.

Turning to `COc1ccc(-c2nc3n(c2-c2ccncc2)CCC3)cc1` [SKF-104493], the “%Inh” value in the test with TIE1 is 0%; in the test on TIE2 (1 µM), 0% and 2%; in the test on TLK1 (1 µM), 7% and 0%; in the test with TLK2 (1 µM) it was 0% and 24%; in the test with TNIK (1 µM), 0% and 11%; in the test on TNK1 (1 µM), 6% and 0%. Moreover, the “%Inh” value in the test with TNK2 was 0%; in the test on TNNI3K (1 µM), 25% and 6%; with TRKA (1 µM), 0% and 32%; with TRKB (1 µM) it was 13% and 0%; with TRKC (1 µM) it was 25% and 5%; with TRPM6 (1 µM) it was 0% and 3%. Further, the “%Inh” value is 0% with TSSK1B; 21% and 8% with TSSK3 (1 µM); 30% and 0% in the test on TTK (1 µM); 0% with TXK; 7% and 0% in [1] (1 µM); 9% and 1% in test [2] (1 µM). Besides, the “%Inh” value was 0% with TYRO3; 7% and 0% in the test with ULK1 (1 µM).

As to `COC(=O)c1cccc(NC(=O)NCCNc2ccnc(Nc3ccc(F)cc3)n2)c1` [GSK1379883], the “%Inh” value was determined as 0% with TIE1; 0% in the test with TIE2; 1% in the test on TLK1; 0% with TLK2; 0% with TNIK; 0% with TNK1. Further, the “%Inh” value in the test on TNK2 was determined as 14%; in the test with TNNI3K it was 0%; with TRKA, 19%; in the test with TRKB, 0%; with TRKC, 12%; in the test on TRPM6, 0%. The “%Inh” value is 0% in the test on TSSK1B; 23% with TSSK3; 0% with TTK; 0% in the test on TXK; 11% in test [1]; 20% in [2]. For the same compound, the “%Inh” value with TYRO3 and in the test on ULK1 was 0% each time.

For the compound `CCc1nc(-c2cccc(N(C)S(=O)(=O)c3ccccc3)c2)c(-c2ccnc(Nc3ccc(N4CCN(C(C)=O)CC4)nc3)n2)s1` [GSK1645895], the “%Inh” value turned out to be 5% in the test on TIE1; 18% in the test on TIE2; 26% in the test with TLK1; 20% in the test with TLK2; 4% with TNIK; 29% with TNK1. Also, the “%Inh” value in the test with TNK2 worked out at 3%; in the test with TNNI3K, 0%; with TRKA, 0%; in the test with TRKB, 0%; with TRKC it was 0%; in the test on TRPM6, 56%. Also, the “%Inh” value with TSSK1B was found to be 0%; with TSSK3 it was 15%; in the test with TTK, 9%; in the test with TXK, 15%; in test [1] it was 0%; in [2] it was 14%. In addition, the “%Inh” value in the test with TYRO3 was found to be 0%; in the test on ULK1 it was 4%.

With `CCc1nc(-c2cccc(C)c2)c(-c2ccnc(NC(=O)c3ccccc3)c2)s1`, the “%Inh” value was found to be 0% in the test with TIE1; 0% in the test with TIE2; 13% with TLK1; 0% in the test on TLK2; 62% in the test with TNIK; 27% with TNK1. The “%Inh” value in the test on TNK2 was 9%; with TNNI3K, 0%; in the test on TRKA it was 17%; in the test with TRKB, 0%; in the test with TRKC, 15%; in the test on TRPM6, 0%. Further, the “%Inh” value in the test on TSSK1B was 0%; in the test on TSSK3, 1%; with TTK, 16%; in the test with TXK, 0%; in [1], 24%; in [2], 17%. Besides, the “%Inh” value with TYRO3 is 0%; in the test on ULK1 it was 1%.
